Drawing on PubChem BioAssay (NCI), this text covers growth for 40 compounds.

The test concerns MDA-MB-468 breast. Kind of test: NCI-60 one-dose screen, 48 h (100 = growth as untreated, 0 = no growth, -100 = all killed). The note with it: 10 µM unless noted.

The structures appear in SMILES notation. Where “and” joins values, the source holds several entries; their conditions need not be identical. Identical values can stand only once. About 83,000 compounds went through this panel and 20% of them were active in at least one assay; those are over-represented in the sample as a whole.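 48-hour exposure, single concentration, 96-well plates; percent growth endpoint where 0 means no net growth. Active: below 10.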 Unmarked numbers belong to inactive results. Calls of active or inactive are those of the source.

`Cc1ccc2[nH]c(=O)c3c(c2c1)OC(N)=C(C#N)C31C(=O)c2cccc3cccc1c23` (stereo not given): the growth is 95.1%.
On to `NC(=O)CCCN1C/C(=C\c2ccccc2)C(=O)c2ccccc21`, for which the growth was 90.8%.
The value for `CN(C)CCN(Cc1ccccc1)c1ccccc1` was 103%; that for `O=C(O)CCCN1C(=O)/C(=C/c2cn(-c3ccccc3)nc2-c2ccc([N+](=O)[O-])cc2)SC1=S` was 73.5%; that for `CC1(C)CC[C@]2(C(=O)N3CCOCC3)CC[C@]3(C)C(=CC[C@@H]4[C@@]5(C)CC[C@H](OC(=O)c6cccnc6)C(C)(C)[C@@H]5CC[C@]43C)[C@@H]2C1` was 45.6%.
Turning to `CC(C)Sc1nc(-c2ccc(Br)cc2)c(C#N)c(N2CCCCC2)n1`, the growth was 93.9%.
For `CC(=O)Nc1c(C)cc(C)cc1C`, the growth was 108%.
Take `Cc1ccc(-c2nc(/C=C3/C(=O)Nc4ccccc43)c3ccccn23)cc1`: the growth is 69.6%.
With `CCCCOc1ccc(NC(=O)Nc2nnc(C)s2)cc1`, the growth was 103%.
For `CCCCCCN(C)Cc1ccc(OCCOc2ccc(CN(C)CCCCCC)cc2)cc1`, the growth is -59.9% (active).
As to `C[C@@H]1N=C(c2ccc(Br)cc2)Nc2nc3ccccn3c2C1=O`, the growth is -0.502% (active).
On to `Oc1ccc(CSc2nnc(-c3ccccc3)n2-c2ccccc2)c2cccnc12`, for which the growth is -2.77% (active).
As for `c1ccc(-c2ccc(-c3nc4ccccc4[nH]3)cc2)cc1`, the growth is 87%.
The same measure for `CCOC(=O)CC(S(=O)(=O)c1ccccc1)S(=O)(=O)c1ccccc1`: 23.2%.
With `CCOC(=O)C1=C(c2ccccc2)N=C2N(c3ccccc3)N=C(C(C)=O)N2C1c1ccc(F)cc1` (stereo not given), the growth was 93.2%.
Take `CCn1c(Cc2ccccc2Nc2c(Cl)cccc2Cl)nnc1SCC(=O)Nc1cccc(OC)c1`: the growth is 75%.
For the compound `COC(=O)c1[nH]nc2c1C1(C(=O)c3cccc4cccc1c34)C(C#N)=C(N)O2` (stereo not given), the growth was 86.3%.
In the case of `CCOC(=O)CSc1ncnc2c1c(-c1ccccc1)c(-c1ccccc1)n2-c1ccc(C)cc1`, the growth was 51.9%.
As to `CC1(C)N=C(N)N=C(N)N1c1ccc(CCCCc2ccccc2)c(Cl)c1`, the growth was -20.8% (active).
The same measure for `O=c1cc(/C(=C2/C=CC=N2)c2ccc[nH]2)c2cc(Cl)ccc2o1`: 2.6% (active).
For `Clc1ccc(Sc2nc(NC3CC3)nc(Sc3ccc(Cl)cc3)n2)cc1`, the growth is 91.2%.
Take `O=C(Nc1ccc(-n2cc(-c3ccncc3)c(-c3ccc(Cl)c(O)c3)n2)cc1)c1cc(C(F)(F)F)cc(C(F)(F)F)c1`: the growth was 71.9%.
Regarding `C(#CCN1CCOCC1)CCCN1CCOCC1`, the growth was 93.6% and 110%.
In the case of `CN(C)c1ccc(/C=C(\C#N)c2cc3ccccc3n2C)cc1`, the growth is 31.8%.
For `Clc1ccc(Sc2cnc(-c3ccccc3)o2)cc1`, the growth is 111%.
In the case of `COC(=O)c1sc(-c2ccc(C)cc2)cc1O`, the growth is 99.5%.
As for `C[N+](C)(C)c1ncnc2nc[nH]c12`, the growth is 90.3%.
Consider `O=S(=O)(Nc1ccc(C2CC2)cc1)c1ccc(-c2cnc(C3CC3)o2)cc1`, for which the growth is 18.4%.
`Cc1ccc(OCCOCCOCCOc2ccc(C)n(O)c2=S)c(=S)n1O`: the growth is 12.1%.
In the case of `O=C(O)CN1C(=O)C=CC1=O`, the growth was 104%.
For the compound `Nc1ncc(-c2ccc3ncnc(N4CCc5ccc(Cl)cc54)c3c2)cn1`, the growth was -38% (active).
Take `Oc1cc2ccccc2c(-c2c(O)c(O)cc3ccccc23)c1O`: the growth was 26.6%.
`CC(=O)O[C@@H]1CCN2C(=O)N(C)c3ccccc3[C@@H]2C1`: the growth was 126%.
For the compound `CCC(C)NCc1ccccc1` (stereo not given), the growth was 100%.
On to `COc1ccc(/C=N/NC(=O)c2ccc(-n3cc(-c4ccccc4)nn3)cc2)cc1OC`, for which the growth is 101%.
The same measure for `CC1(C)CC[C@]2(C(=O)O)CC[C@]3(C)C(=CCC4[C@@]5(C)C[C@@H](O)[C@@H]6OC(c7cccc([N+](=O)[O-])c7)OC[C@@]6(C)C5CC[C@]43C)C2C1` (stereo not given in full): 76%.
In the case of `COc1ccc(-c2cc(/C=C3\C(=O)Nc4cc(Cl)ccc43)[nH]n2)cc1`, the growth was 11.3%.
On to `OC(c1cccc(OCc2ccccc2)c1)c1nnc(-c2ccccc2)o1` (stereo not given), for which the growth is 64.8%.
Regarding `CC(C)(C)n1cc(-c2ccnc(NCCNS(=O)(=O)c3cccc4ccccc34)c2)c(-c2cccc(O)c2)n1`, the growth is 46.2%.
Turning to `COc1cc(/C=C/C(=O)c2ccc(Cl)cc2)ccc1OS(=O)(=O)c1ccc(C)cc1`, the growth is 99.7%.
